In PubChem BioAssay (NCATS):
Results filed as inconclusive are left out. Calls of active or inactive are those of the source. Unless noted, the call rests on the fitted dose curve; in most records, active means well fitted curve in the direction sought with a large enough effect; inconclusive means small, poorly fitted or top-dose-only effect, or another doubt; inactive means no such curve, though single readings can be large; an effect the other way counts as inactive or inconclusive.

Key:
[1] = biological target: ATP-dependent 6-phosphofructokinase (Trypanosoma brucei brucei) (UniProt O15648); assay: qHTS Assay to Find Inhibitors of T. brucei phosphofructokinase: hit validation (AID 492961);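 further: luminescence reports ADP formed as PFK phosphorylates fructose-6-phosphate with ATP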
Sequence of ATP-dependent 6-phosphofructokinase (Trypanosoma brucei brucei) (O15648 whole entry, looked up): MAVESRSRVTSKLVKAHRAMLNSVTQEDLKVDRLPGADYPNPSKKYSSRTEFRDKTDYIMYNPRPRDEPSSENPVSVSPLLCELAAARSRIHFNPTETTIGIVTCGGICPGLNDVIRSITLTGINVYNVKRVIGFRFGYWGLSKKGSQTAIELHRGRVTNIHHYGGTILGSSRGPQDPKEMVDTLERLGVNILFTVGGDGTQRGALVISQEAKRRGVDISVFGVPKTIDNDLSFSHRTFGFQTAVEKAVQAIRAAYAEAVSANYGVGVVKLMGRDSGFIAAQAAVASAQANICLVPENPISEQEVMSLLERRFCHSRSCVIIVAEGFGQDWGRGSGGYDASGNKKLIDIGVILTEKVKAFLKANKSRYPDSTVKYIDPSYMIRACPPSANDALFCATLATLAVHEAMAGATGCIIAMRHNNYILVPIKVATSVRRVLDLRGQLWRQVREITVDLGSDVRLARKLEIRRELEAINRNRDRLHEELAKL
In short: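 In this biochemical qHTS validation, titrated compounds were tested against 1.25 nM PFK with 0.1 mM ATP and 0.5 mM F6P. Percent activity came from controls lacking or containing enzyme.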

[2] = biological target: Luciferin 4-monooxygenase (Photinus pyralis) (UniProt P08659); assay: Biochemical firefly luciferase enzyme assay for NPC (AID 624030);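 further: purified P. pyralis luciferase at 10 nM with luciferin and ATP substrate; nearly all actives have a fitted effect of over 70% in size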
Sequence of Luciferin 4-monooxygenase (Photinus pyralis) (P08659 whole entry, looked up): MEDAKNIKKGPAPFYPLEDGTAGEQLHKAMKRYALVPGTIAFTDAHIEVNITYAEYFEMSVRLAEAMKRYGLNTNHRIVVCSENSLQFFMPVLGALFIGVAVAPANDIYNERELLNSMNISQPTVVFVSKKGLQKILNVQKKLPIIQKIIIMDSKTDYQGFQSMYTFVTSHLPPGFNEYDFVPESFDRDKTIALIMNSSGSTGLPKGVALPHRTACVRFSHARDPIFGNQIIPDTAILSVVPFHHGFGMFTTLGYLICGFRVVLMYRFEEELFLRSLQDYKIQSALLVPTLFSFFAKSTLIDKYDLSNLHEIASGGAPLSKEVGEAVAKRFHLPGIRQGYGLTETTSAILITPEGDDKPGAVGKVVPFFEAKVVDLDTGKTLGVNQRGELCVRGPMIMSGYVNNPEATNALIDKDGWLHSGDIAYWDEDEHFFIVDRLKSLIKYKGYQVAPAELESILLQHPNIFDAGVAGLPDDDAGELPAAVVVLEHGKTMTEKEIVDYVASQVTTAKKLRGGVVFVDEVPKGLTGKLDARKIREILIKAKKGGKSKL
In short: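 Direct inhibition of firefly luciferase enzyme (10 nM final, 50 mM Tris Acetate) assessed by luminescence within 5 minutes. Percent activity scaled between DMSO and PTC124 positive control, with concentration-effect curves classified by fit quality and response.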

[3] = S16 Schwann cell viability assay (CellTiter-Glo assay) (AID 624031);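 further: cellular ATP luminescence as a viability measure; nearly all actives have a fitted effect of over 70% in size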
In short: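 Native S16 rat Schwann cells in DMEM/10% FBS without phenol red were incubated overnight, then exposed to compounds for 24 h at 37 °C/5% CO2. Viability was read as ATP luminescence (CellTiter-Glo), normalized to no-cell wells and DMSO (0%).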

[4] = S16 Schwann cell PMP22 intronic element firefly luciferase assay (AID 624032); further: nearly all actives have a fitted effect of over 30% in size
In short: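 Luciferase reporter of PMP22 intronic-element expression in stably transfected S16 rat Schwann cells, read by ONE-Glo luminescence after 24 h compound exposure at 37 C. Activity scaled between DMSO (0%) and positive-control PTC124; concentration-effect curves quality-classified.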

[5] = S16 Schwann cell PMP22 intronic element beta-lactamase assay (AID 624044; calls by dose curve; further: potency means the concentration at half of the fitted maximal effect; nearly all actives have a fitted effect of over 15% in size); settings: S16 rat Schwann cells, PMP22 element beta-lactamase FRET, 24 h; ratio activity, negative = inhibition: at 38.3 µM (top of the series)
In short: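 Beta-lactamase reporter under a PMP22 intronic regulatory element in stable S16 rat Schwann cells; 24 h compound exposure. 460 nm blue signal normalized between DMSO (0%) and potassium clavulanate, with 535 nm FRET tracking viability; curves classed by r2 and response.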

[6] = system: 7G8; assay: qHTS profiling for inhibitors of Plasmodium falciparum proliferation (AID 504749); further: nearly all actives have a fitted effect of over 60% in size; further: potency means the concentration at half of the fitted maximal effect; settings: P. falciparum in erythrocytes, SYBR Green DNA, 72 h; series mostly up to 28.7 µM
In short: (§1)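 In a 72 h erythrocytic culture (37 C, humidified, 5% CO2) at 2.5% hematocrit and 0.3% starting parasitemia, compounds were tested; SYBR Green I in detergent lysis buffer stained parasite DNA overnight.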

[7] = system: CP192; assay: as above; settings: P. falciparum in erythrocytes, SYBR Green DNA, 72 h; series mostly up to 28.7 µM
In short: as §1

[8] = system: CP201; assay: as above; settings: P. falciparum in erythrocytes, SYBR Green DNA, 72 h; series mostly up to 28.7 µM
In short: as §1

[9] = system: CP203; assay: as above; settings: P. falciparum in erythrocytes, SYBR Green DNA, 72 h; series mostly up to 28.7 µM
In short: as §1

[10] = system: CP262; assay: as above; settings: P. falciparum in erythrocytes, SYBR Green DNA, 72 h; series mostly up to 28.7 µM
In short: as §1

[11] = system: CP266; assay: as above; settings: P. falciparum in erythrocytes, SYBR Green DNA, 72 h; series mostly up to 28.7 µM
In short: as §1

[12] = system: CP315; assay: as above; settings: P. falciparum in erythrocytes, SYBR Green DNA, 72 h; series mostly up to 28.7 µM
In short: as §1

[13] = system: DIV14; assay: as above; settings: P. falciparum in erythrocytes, SYBR Green DNA, 72 h; series mostly up to 28.7 µM
In short: as §1

[14] = system: FAB9; assay: as above; settings: P. falciparum in erythrocytes, SYBR Green DNA, 72 h; series mostly up to 28.7 µM
In short: as §1

[15] = system: HB3; assay: as above; settings: P. falciparum in erythrocytes, SYBR Green DNA, 72 h; series mostly up to 28.7 µM
In short: as §1

[16] = system: PC15; assay: as above; settings: P. falciparum in erythrocytes, SYBR Green DNA, 72 h; series mostly up to 28.7 µM
In short: as §1

[17] = system: PC26; assay: as above; settings: P. falciparum in erythrocytes, SYBR Green DNA, 72 h; series mostly up to 28.7 µM
In short: as §1

[18] = system: PC49; assay: as above; settings: P. falciparum in erythrocytes, SYBR Green DNA, 72 h; series mostly up to 28.7 µM
In short: as §1

[19] = system: W2; assay: as above; settings: P. falciparum in erythrocytes, SYBR Green DNA, 72 h; series mostly up to 28.7 µM
In short: as §1

Measured: Potency

COc1cc([C@H]2c3cc4c(cc3[C@@H](O[C@H]3O[C@H]5CO[C@@H](C)O[C@H]5[C@@H](O)[C@@H]3O)[C@@H]3COC(=O)[C@H]23)OCO4)cc(OC)c1O
active: [5] 4.46 µM | [6] 15.8 µM | [19] 13.5 µM
inactive: all other assays above
